Results reported in PubChem BioAssay (NCATS).
Records with an inconclusive call do not appear. A call without a number means that no potency is given here. Calls of active or inactive are those of the source. Unless noted, calls come from the whole dose curve; as a rule, active = well fitted curve in the direction sought with a large enough effect; inconclusive = small, poorly fitted or top-dose-only effect, or another doubt; inactive = no such curve, though single readings can be large; an effect the other way counts as inactive or inconclusive.

What was measured:
[1] = Cell Viability - BJ (AID 421; calls by dose curve;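 note: potency is the fitted concentration of half-maximal effect; cells exposed to compound for 40 hours at 37 °C before readout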); details: BJ fibroblast viability, qHTS
Method in brief: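 Cytotoxicity in human BJ foreskin fibroblasts is scored as loss of cellular ATP after a 40-hour exposure, measured by luciferase luminescence. Controls are DMSO and 100 uM tamoxifen.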

[2] = Cell Viability - HepG2 (AID 433; calls by dose curve;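 note: potency is the fitted concentration of half-maximal effect; cells exposed to compound for 40 hours; potency for ATP loss meaning cytotoxicity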); details: qHTS
Method in brief: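 HepG2 hepatocellular carcinoma cells (1500/well) were treated with compounds for 40 h at 37 °C in complete medium; intracellular ATP was read by CellTiter-Glo luminescence. Data were normalized to DMSO and 100 uM tamoxifen, and AC50 came from Hill fits.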

[3] = Cell Viability - Mesenchymal (AID 546); details: mesenchymal cells viability, qHTS; activity change, negative = cytotoxicity: at 91.7 µM (top of the series);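 note: cells exposed to compound for 40 hours before reading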
Method in brief: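 AC50 values reflect the drop in intracellular ATP in a human kidney mesenchymal line derived from normal glomeruli. Treatment lasts 40 hr at 37 °C in complete medium, and the signal comes from CellTiter-Glo luminescence.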

[4] = Cellular Toxicity (caspase-3) Jurkat (AID 655); details: Jurkat caspase-3 activation, luminescence; caspase-3 activation: at 92.2 µM (top of the series), DMSO = 0%, tamoxifen = 100%;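 note: cells exposed to compound for 16 h at 37 °C before reading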
Method in brief: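 Jurkat cells (5000/well) in complete medium were treated with compounds for 16 hr at 37 °C, then Caspase-Glo 3/7 luminescence was read after 20 min at room temperature. Data normalized to DMSO (basal) and 100 uM tamoxifen (100%); AC50 from Hill fit.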

[5] = Cell Viability - LYMP1-002 - Assay at 16 hr (AID 948); details: LYMP1-002 lymphoblastoid cell viability; series mostly up to 92.2 µM
Method in brief: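 Human lymphoblastoid cells (LYMP1-002), 2500/well, were preincubated 5 hr at 37 C, then exposed to compounds for 16 hr at 37 C in complete medium. Cellular ATP was read by CellTiter-Glo luminescence after 30 min at room temperature; AC50 from Hill fits.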

[6] = MultiTox-Fluor Cytotoxicity Assay - LYMP1-002 - Live Cells (AID 955); details: LYMP1-002 lymphoblastoid live-cell protease fluorescence viability; series mostly up to 46.1 µM
Method in brief: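 Cytotoxicity in the human lymphoblastoid line LYMP1-002 is measured as loss of live-cell protease activity after 16 h treatment in complete culture medium. AC50 is derived from Hill-equation fits of qHTS concentration-response data.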

[7] = Cell Viability - LYMP2-003 (AID 965); details: LYMP2-003 lymphoblastoid cell viability; series mostly up to 92.2 µM;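 note: cells exposed to compounds for 24 h before reading; nearly all actives have a fitted effect of over 50% in size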
Method in brief: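 Human lymphoblastoid cells (2500/well) were pre-incubated 5 hr at 37 C, then exposed to compounds over a concentration range for 24 hr at 37 C. Intracellular ATP was read by CellTiter-Glo luminescence; AC50 came from Hill-equation fits.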

[8] = Cell Viability - LYMP2-011 (AID 969); details: LYMP2-011 lymphoblastoid cells viability; series mostly up to 92.2 µM; note: nearly all actives have a fitted effect of over 60% in size
Method in brief: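 Acute toxicity is scored as a concentration-dependent drop in intracellular ATP of a human lymphoblastoid line after 24 hr treatment. Values are AC50s modeled with the Hill equation.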

[9] = Cell Viability - LYMP2-013 (AID 970); details: LYMP2-013 lymphoblastoid cells viability; series mostly up to 92.2 µM; note: nearly all actives have a fitted effect of over 55% in size
Method in brief: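 Acute toxicity was measured in human lymphoblastoid cells (2500/well) exposed to compound titrations for 24 hr, with ATP luminescence (CellTiter-Glo) as read-out and AC50 fitted by Hill equation.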

[10] = Cell Viability - LYMP2-023 (AID 975); details: LYMP2-023 lymphoblastoid cell viability; series mostly up to 92.2 µM;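 note: cellular ATP measured by luciferase luminescence as viability proxy; nearly all actives have a fitted effect of over 55% in size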
Method in brief: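 Concentration-dependent drop in intracellular ATP measures acute cytotoxicity in a human lymphoblastoid line treated for 24 hours in complete culture medium. AC50 values are taken from Hill-equation fits of qHTS data.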

[11] = Cell Viability - LYMP2-002 (AID 977); details: LYMP2-002 lymphoblastoid cell viability, qHTS; series mostly up to 92.2 µM;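 note: compound exposure lasted 24 h at 37 °C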
Method in brief: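 Cytotoxicity is scored as concentration-dependent loss of cellular ATP in a human lymphoblastoid line after 24 hr compound treatment at 37 C. AC50 is obtained by modelling concentration-response data with the Hill equation.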

[12] = Cell Viability - LYMP2-006 (AID 978); details: LYMP2-006 lymphoblastoid cell viability, qHTS; series mostly up to 92.2 µM; note: nearly all actives have a fitted effect of over 60% in size
Method in brief: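 Human lymphoblastoid cells, 2500 per well, were preincubated 5 hr at 37 C, then exposed to compounds for 24 hr at 37 C in complete medium. Viability was read as intracellular ATP by CellTiter-Glo luminescence; AC50 from Hill-equation fits of qHTS concentration-response data.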

[13] = Cell Viability - LYMP2-008 (AID 980); details: LYMP2-008 lymphoblastoid cell viability, qHTS; series mostly up to 92.2 µM; note: nearly all actives have a fitted effect of over 60% in size
Method in brief: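 Acute cytotoxicity is scored as concentration-dependent loss of cellular ATP in a human lymphoblastoid line after 24 hr treatment at 37 C. ATP is quantified by luciferase luminescence.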

[14] = Cell Viability - LYMP2-012 (AID 982); details: LYMP2-012 lymphoblastoid cell viability qHTS; series mostly up to 92.2 µM;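 note: cellular ATP by luciferase luminescence where a drop means cytotoxicity; cells exposed to compound for one day before reading; nearly all actives have a fitted effect of over 55% in size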
[15] = Cell Viability - LYMP2-020 (AID 986); details: series mostly up to 92.2 µM; note: nearly all actives have a fitted effect of over 55% in size
Method in brief: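 Acute cytotoxicity in a human lymphoblastoid line is scored as a concentration-dependent fall in cellular ATP after 24 hr at 37 C in complete medium. The positive control is tetraoctylammonium bromide, and potency is given as Hill-fit AC50.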

[16] = Cell Viability - LYMP2-022 (AID 987); details: LYMP2-022 lymphoblastoid cell viability; series mostly up to 92.2 µM; note: nearly all actives have a fitted effect of over 55% in size
Method in brief: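 Acute toxicity in a human lymphoblastoid line is scored as decreased intracellular ATP after 24 hr compound treatment at 37 C. ATP is measured by CellTiter-Glo luminescence; curves are fitted with the Hill equation to give AC50.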

[17] = Cell Viability - LYMP2-024 (AID 988); details: LYMP2-024 lymphoblastoid cell viability; series mostly up to 92.2 µM; note: nearly all actives have a fitted effect of over 60% in size
Method in brief: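 Acute toxicity is measured as concentration-dependent loss of intracellular ATP in a human lymphoblastoid line treated 24 hours at 37 C. Luciferase luminescence quantifies ATP; AC50 values come from standard Hill-equation modelling.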

[18] = Cell Viability - LYMP1-002 - Assay at 40 hr (AID 994); details: LYMP1-002 lymphoblastoid cell viability; series mostly up to 92.2 µM; note: nearly all actives have a fitted effect of over 60% in size
Method in brief: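 Viability in the human lymphoblastoid line was measured as intracellular ATP via CellTiter-Glo after 40 hr compound exposure. Tetraoctylammonium bromide served as positive control.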

[19] = qHTS assay for small molecule antagonists of retinoid X receptor alpha signaling (AID 588546); details: HEK293T RXRa-UAS-bla, beta-lactamase ratio, antagonist mode; measured here: W530 green channel, cytotoxicity proxy;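 note: cells stimulated with 9-cis-retinoic acid as agonist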
Method in brief: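 Beta-lactamase reporter inhibition, read as CCF4 fluorescence ratio (ex 405, em 460/530 nm) after 2 h at RT. HEK293T UAS-bla cells, 2500/well, were stimulated with 9-cis-RA at 500 or 100 nM final alongside test compound for 18 h at 37 C.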

[20] = qHTS assay for environmental chemicals that activate the Aryl hydrocarbon Receptor (AhR) signaling pathway (AID 651777); details: 1A2-DRE human hepatoma cells, luciferase, 24 h; activation: stronger effect = higher value; note: nearly all actives have a fitted effect of over 15% in size
Method in brief: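 Human hepatoma 1A2-DRE cells stably carrying a DRE/CYP1A2 promoter–luciferase reporter, 1,200 cells/well, exposed to compound 24 hr at 37 C. Luciferase read by One-Glo luminescence after 30 min at room temperature; increased signal marks AhR activation.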

Row | SMILES | Potency [1] | Potency [2] | Potency [3] | Potency [4] | Potency [5] | outcome [6] | Potency [7] | Potency [8] | Potency [9] | Potency [10] | Potency [11] | Potency [12] | Potency [13] | Potency [14] | Potency [15] | Potency [16] | Potency [17] | Potency [18] | max response [19] [%] | activation [20]
1 | NC(=O)Nc1nc2ccccc2[nH]1 | > 92 µM (inactive) | > 92 µM (inactive) | inactive | inactive | inactive | inactive | inactive | inactive | inactive | inactive | inactive | inactive | inactive | inactive | inactive | inactive | inactive | inactive | -1.95 | 5.33% (inactive)
2 | Cc1ccc(C(=O)O)cc1[N+](=O)[O-] | > 92 µM (inactive) | > 92 µM (inactive) | inactive | inactive | inactive | inactive | inactive | inactive | inactive | inactive | inactive | inactive | inactive | inactive | inactive | inactive | inactive | inactive | -6.14 | -0.0314% (inactive)
3 | OCC(CBr)(CBr)CBr | > 92 µM (inactive) | > 92 µM (inactive) | inactive | inactive | inactive | inactive | inactive | inactive | inactive | inactive | inactive | inactive | inactive | inactive | inactive | inactive | inactive | inactive | -12.3 | 7.86% (inactive)
4 | Cc1ccc2ccc3cccc4ccc1c2c34 | > 92 µM (inactive) | > 92 µM (inactive) | inactive | inactive | inactive | inactive | inactive | inactive | inactive | inactive | inactive | inactive | inactive | inactive | inactive | inactive | inactive | inactive | -6.82 | 5.12% (inactive)
5 | Cc1ccc(N)cc1[N+](=O)[O-] | > 92 µM (inactive) | > 92 µM (inactive) | inactive | inactive | inactive | inactive | inactive | inactive | inactive | inactive | inactive | inactive | inactive | inactive | inactive | inactive | inactive | inactive | -2.06 | 0.886% (inactive)
6 | CC(C)COC(=O)COc1cc(Cl)c(Cl)cc1Cl | > 92 µM (inactive) | > 92 µM (inactive) | inactive | inactive | inactive | inactive | inactive | inactive | inactive | inactive | inactive | inactive | inactive | inactive | inactive | inactive | inactive | inactive | -2.2 | 1.79% (inactive)
